Measurements from PubChem BioAssay (NCI).
Compounds without any hit were thinned out: in the full panel of roughly 83,000, 20% have a hit.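 In brief: 96-well plates, 48 h treatment, single concentration, percent growth endpoint.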 Unmarked numbers belong to inactive results. Activity calls are given as the source filed them. The calls were made as follows: active = growth percent below 10; inactive = the rest.

Columns and labels:
Test in all cases: NCI-60 one-dose screen, 48 h (100 = growth as untreated, 0 = no growth, -100 = all killed)
NCI-H23 lung = conditions: 10 µM unless noted
NCI-H226 lung = conditions: 10 µM unless noted
NCI-H322M lung = conditions: 10 µM unless noted
HOP-62 NSCLC = conditions: 10 µM unless noted
NCI-H460 lung = conditions: 10 µM unless noted
HOP-92 NSCLC = conditions: 10 µM unless noted
NCI-H522 lung = conditions: 10 µM unless noted
A549/ATCC NSCLC = conditions: 10 µM unless noted
786-0 renal = conditions: 10 µM unless noted
COLO 205 colon = conditions: 10 µM unless noted
DU-145 prostate = conditions: 10 µM unless noted
MALME-3M melanoma = conditions: 10 µM unless noted
MDA-MB-231 breast = conditions: 10 µM unless noted
RXF 393 renal = conditions: 10 µM unless noted
SF-268 CNS = conditions: 10 µM unless noted
SF-295 CNS = conditions: 10 µM unless noted
SF-539 CNS = conditions: 10 µM unless noted
UACC-257 melanoma = conditions: 10 µM
M14 melanoma = conditions: 10 µM unless noted
K-562 leukemia = conditions: 10 µM unless noted

SMILES	growth (NCI-H23 lung)	growth (NCI-H226 lung)	growth (NCI-H322M lung)	growth (HOP-62 NSCLC) [%]	growth (NCI-H460 lung)	growth (HOP-92 NSCLC)	growth (NCI-H522 lung)	growth (A549/ATCC NSCLC)	growth (786-0 renal)	growth (COLO 205 colon)	growth (DU-145 prostate)	growth (MALME-3M melanoma)	growth (MDA-MB-231 breast) [%]	growth (RXF 393 renal)	growth (SF-268 CNS) [%]	growth (SF-295 CNS)	growth (SF-539 CNS)	growth (UACC-257 melanoma) [%]	growth (M14 melanoma)	growth (K-562 leukemia)
CC(=O)C1CCC(C)=CC1=O (stereo not drawn)	102%	104%	85.8%	111	106%	96.9%	89.7%	98.3%	91.8%	116%	114%	93.4%	104	113%	99.1	101%	99.6%	92.8	97.5%	
CCN(Cc1ccccc1)c1ccc(SC#N)cc1	80.6%	112%	91.6%	118	90%	53.4%	-26.7% (active)	102%	73.4%	50.4%	98.3%	88%		47.6%	83.8	95.3%	82.2%	107	89.2%	41%
c1ccc2nc(-c3ccc4ccccc4n3)ccc2c1	88.5%	85.9%	95.8%	82.8	103%	83%	70%	102%		106%	106%	83.5%		117%	95.9	93.5%	88.3%	106	90.2%	93.3%
NC(C(=O)O)C(O)c1ccc(OCc2ccccc2)c(OCc2ccccc2)c1 (stereo not drawn)	96.3%	99.2%	109%	88.7	108%	73.8%	93.5%	93.4%	98.7%	106%	107%	114%		100%	97.4	97.8%	97.2%		97.4%	95.6%
CCC(c1ccc(OC)cc1)C(CC)c1ccc(O)c(CN2CCCC2)c1 (stereo not drawn)	9.32% (active)	31.7%	14.4%	30.9	-47.2% (active)	-34.7% (active)	22.8%	33.1%	4.61% (active)	-85% (active)	43.3%	-56.1% (active)		-31.1% (active)	21.2	-51.2% (active)	-18.9% (active)		-47.4% (active)	-32.1% (active)
Clc1ccc([I+]c2ccc(Cl)cc2Cl)c(Cl)c1	18%	102%	77.2%	36.5	81%	14.9%	-91.1% (active)	76%	11.2%	-79.2% (active)	4.04% (active)	50.2%	38.3	-15.1% (active)	26.5	97.4%	16.8%	66.4	88.8%	
Cc1cc(C)c(NC(=O)c2sc3nc4c(cc3c2N)CN(Cc2ccccc2)CC4)c(C)c1	55.2%	49.5%	39.3%	33.7	10.8%	37.7%	13.5%	30.3%	39%	12.3%	27.6%		44	26.1%	36.5	21.9%	8.37% (active)	48	40.2%	9.63% (active)
O=C(CC(O)c1ccncc1)c1ccccc1 (stereo not drawn)	-18.6% (active)	9.03% (active)	-8.53% (active)	22.9	102%	10.2%	-36.6% (active)	15.5%	9.96% (active)	-54.7% (active)	3.98% (active)	91.9%		-69.4% (active)	74.9	51.8%	8.03% (active)	83.1	90.8%	57.9%
Clc1ccc(-c2nc(-c3ccco3)cn3ccnc23)cc1	61%	46.3%	11.4%	31.4	14.5%	34.7%	61.5%	-1.62% (active)	-41.1% (active)	75%	67.3%	77%		41.6%	64.3	15.1%	62.2%	75.2	97.4%	68.9%
